# Screens from PubChem BioAssay.
# An excerpt weighted towards active compounds, which were near 1.7% of everything screened.
# RecA intein inh = inhibitors of M. tuberculosis RecA intein splicing; cell-free RecA intein splicing, fluorescence; inhibition, % (test concentration not listed); AID 2221; P9WHJ3; 0.75% of 290,000 active; in the data active = inhibition above about 30%;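 also: 0% = vehicle wells and 100% = reference inhibitor control wells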
# Target sequence (P9WHJ3 whole entry, looked up): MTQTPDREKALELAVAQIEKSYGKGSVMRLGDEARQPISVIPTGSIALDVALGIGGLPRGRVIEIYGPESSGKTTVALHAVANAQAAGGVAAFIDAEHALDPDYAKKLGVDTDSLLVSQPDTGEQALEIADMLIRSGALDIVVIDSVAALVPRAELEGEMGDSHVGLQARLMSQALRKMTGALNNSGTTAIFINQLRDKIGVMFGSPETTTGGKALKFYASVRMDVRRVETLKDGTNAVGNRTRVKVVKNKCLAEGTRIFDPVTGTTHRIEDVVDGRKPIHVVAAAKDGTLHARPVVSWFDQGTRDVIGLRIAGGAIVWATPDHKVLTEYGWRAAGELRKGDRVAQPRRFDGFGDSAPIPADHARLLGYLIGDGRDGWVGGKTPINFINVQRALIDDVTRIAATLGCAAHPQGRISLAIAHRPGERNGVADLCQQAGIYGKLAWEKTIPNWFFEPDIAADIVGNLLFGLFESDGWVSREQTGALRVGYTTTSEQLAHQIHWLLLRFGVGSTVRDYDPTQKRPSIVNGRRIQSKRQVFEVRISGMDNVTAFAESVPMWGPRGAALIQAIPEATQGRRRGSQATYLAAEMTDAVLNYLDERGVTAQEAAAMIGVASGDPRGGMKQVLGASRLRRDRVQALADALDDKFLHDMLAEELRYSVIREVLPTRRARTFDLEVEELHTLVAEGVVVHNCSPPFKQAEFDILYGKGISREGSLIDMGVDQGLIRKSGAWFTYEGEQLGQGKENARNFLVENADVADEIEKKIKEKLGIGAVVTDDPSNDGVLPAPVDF
# Mtb hypoxia rep = Mtb hypoxia fluorescent reporter inhibition; M. tuberculosis hypoxia-regulated fluorescent reporter, fluorescence; fluorescence inhibition, % (no concentration beside the values); 0.1% of 300,000 active; in the data active = fluorescence inhibition mostly above about 23%, no sharp cut-off; inactive = mostly below about 17%
# PfHsp40 rescue = restores yeast growth despite PfHsp40 toxicity; growth rescue, % at 12.5 µM; AID 504582; 0.68% of 340,000 active; S. cerevisiae expressing PfHsp40, growth rescue, ATP luminescence; in the data active = growth rescue above about 28%, passing the limit was not always enough;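 also: yeast W303a lacking pdr1 and pdr3 grown in galactose medium; growth measured after three days at 30 °C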
# Mtb bLac sens = beta-lactam sensitization of Mtb H37Rv. M. tuberculosis H37Rv growth with meropenem, percent inhibition. inhibition, % at 25 µM. 0.27% of 330,000 active. AID 434955; call rule not given here;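 also: growth measured after seven days incubation then overnight dye step; 0% = bacteria only wells and 100% = bacteria with antibiotic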
# CCHF vOTU inh = CCHFV vOTU protease inhibition. AID 651958. Pep-AMC fluorescence. inhibition, % at 11.5 µM. 0.55% of 370,000 active; in the data active = inhibition above about 30%; also: 0% = vehicle wells with enzyme and 100% = no enzyme wells
# The depositor's hits bear a star; nt = not tested or not shown.
SMILES,RecA intein inh,Mtb hypoxia rep,PfHsp40 rescue,Mtb bLac sens,CCHF vOTU inh
Nc1nonc1NN=Cc1ccccc1,nt,0.1,nt,nt,nt
CCCNc1nc(C)cc(-c2cc(C(=O)Nc3ccccc3)on2)n1,-1.6,nt,195.6*,-2.4,0.4
O=C1c2ccccc2-c2nc3ccccc3nc21,20.5,9.9,5.8,93.7,-2.1
Cc1ccc(C=NNC(=O)c2cccc3ccccc23)o1,nt,3.7,nt,nt,nt
Nc1ccc(C(=O)NN=Cc2cn(Cc3ccccc3)c3ccccc23)cc1,nt,-3.4,nt,nt,nt
COC(=O)c1cc(CNC(=O)c2ccccc2Cl)ccc1OC,-1.0,-1.5,47.3*,7.7,-3.6
COC(=O)C1=NN(C(=O)c2cccc(Br)c2)C(O)(c2ccc(Cl)cc2)C1 (stereo unspecified),36.5*,-0.1,493.8*,9.1,16.3
Cc1ccc(CN2C(=O)CCC2C(=O)NCc2ccc(F)cc2)cc1 (stereo unspecified),0.5,7.8,62.7*,-8.2,6.7
O=c1c2ccccc2nc(-c2ccc([N+](=O)[O-])cc2)n1-c1ccccc1,3.3,9.5,-1.1,5.0,-5.3
CSC1=N/C(=C\c2ccccc2)C(=O)N1C,-1.2,2.6,40.1*,-5.8,1.9
COCc1nnc(NS(=O)(=O)c2ccc(OC)cc2)s1,nt,5.1,-0.2,nt,6.9
O=S(=O)(Nc1ccn(-c2ccccc2)n1)c1ccc(Br)cc1,2.7,14.3,60.1*,98.5,4.7
Cc1ccc(S(=O)(=O)NC23CC4CC(CC(C4)C2)C3)cc1,nt,nt,106.9*,3.4,8.6
CN(C)C=NC(=S)Nc1ccccc1Cl,nt,14.5,nt,nt,nt
CCOC(=O)C1=Nc2ccccc2C1=[N+]=[N-],1.2,nt,33.4*,99.9,7.6
N#CC(=Cc1ccc(N2CCCCC2)o1)C(=O)Nc1ccc2ccccc2c1,nt,-53.9,nt,nt,nt
COc1ccc2nc(NC3=NCCN3)sc2c1,1.4,nt,125.6*,-1.8,-2.5
Cc1ccsc1/C=C/c1ccc2cccc(O)c2n1,-2.4,-0.9,445.8*,100.2,0.8
Cc1ccc2c(c1)C(=O)C(=O)N2c1ccc(Cl)cc1,nt,nt,-0.3,-2.5,4.6
CC(CC(=O)NCc1ccco1)=NNC(=O)COc1ccc(C)cc1,nt,-1.8,nt,nt,nt
COc1cccc(CNC(=O)C2CCCN(S(=O)(=O)c3cccc4nonc34)C2)c1 (stereo unspecified),3.1,3.0,38.1*,6.3,-1.3
CCOC(=O)c1ccc(NC(=O)/C=C/c2cccs2)cc1,5.0,-5.3,164.1*,6.7,22.7
Cc1ccc(-c2cc(C(=O)NN=Cc3ccoc3)c3ccccc3n2)cc1,nt,-2.3,nt,nt,nt
O=C(O)c1cccc2nc3ccccc3nc12,-1.4,nt,47.5*,38.5,2.6
C#CCOCCOCCOCCNc1nc(N2CCN(C(=O)C(CCCCN)n3cc(CN)nn3)CC2)nc(N2CCN(C(=O)C(CCC(=O)O)n3cc(C(N)CCCCN)nn3)CC2)n1 (stereo unspecified),nt,8.3,nt,nt,nt
SMILES,RecA intein inh,Mtb hypoxia rep,PfHsp40 rescue,Mtb bLac sens,CCHF vOTU inh
CSc1ncccc1C(=O)OCC(=O)c1ccc[nH]1,nt,22.3*,-1.0,-8.0,-2.4
C=CCc1cccc(/C=N/NC(=O)CCCNc2ccc(C)cc2)c1O,-3.2,nt,93.1*,0.8,17.9
CN(C)N1C(N)=C(C#N)C(c2ccccc2)C2=C1CC(C)(C)CC2=O (stereo unspecified),1.8,12.3,-0.3,-4.4,12.0
Cc1cc(C)nc(-n2nc(C)c(Sc3ccc(F)cc3)c2N)n1,3.7,9.1,88.5*,75.8,-5.1
C/C(CC(=O)NCc1ccco1)=N\NC(=O)c1ccc([N+](=O)[O-])cc1Cl,69.5*,nt,0.2,-9.6,12.7
Cc1ccc(C(=O)N2CCN(c3ccccc3Cl)CC2)cc1[N+](=O)[O-],7.6,10.1,110.7*,9.1,0.8
CNC(=O)c1c(NC(=O)CS(=O)(=O)c2ccccc2)sc(C)c1C,-0.5,0.7,51.1*,-2.4,8.2
O=C(/C=C/c1ccc(-c2ccccc2)cc1)NCc1cccnc1,6.7,3.5,1.1,2.0,6.1
O=C(O)c1nc2ccccc2nc1C(=O)O,-1.0,6.3,0.1,2.7,1.3
COC[C@H]1OC(=O)c2coc3c2[C@@]1(C)C1=C(C3=O)[C@@H]2CCC(=O)[C@@]2(C)C[C@H]1OC(C)=O,nt,nt,122.8*,nt,0.9
CCOC(=O)CSc1nc2c(c(=O)n1-c1ccc(OCC)cc1)SCC2,-0.6,-2.5,40.4*,-1.0,1.0
CCOC(=O)c1c(NC(=O)CCl)sc(CN(C)C)c1-c1ccccc1,50.0*,18.0,-0.9,90.2,-1.5
Cn1c(N)c(S(=O)(=O)NCc2ccccc2)c(=O)n(C)c1=O,1.2,4.2,-1.2,-6.7,9.4
C#CCOCCOCCOCCNc1nc(N2CCN(C(=O)C(Cc3ccc(O)cc3)n3cc(C(N)CC(C)C)nn3)CC2)nc(N2CCN(C(=O)C(CCCCN)n3cc(C(N)C(C)CC)nn3)CC2)n1 (stereo unspecified),nt,12.8,nt,nt,nt
CC(C)COc1ccc(CNC(=S)NCc2ccccc2)cc1,4.3,6.4,51.4*,84.3,-0.7
c1coc(CNc2nc3ccccc3s2)c1,1.8,12.2,0.7,-3.7,-5.6
N#CC1=C(N)Oc2n[nH]c(-c3cccnc3)c2C1c1ccc([N+](=O)[O-])o1 (stereo unspecified),28.8,-3.2,-0.4,100.4,-4.6
Cc1ccc(-n2c(C)cc(/C=C3\SC(=O)NC3=O)c2C)cc1,-0.6,2.6,0.8,0.9,7.1
O=C(Nc1nnc(C2CC2)o1)c1ccc(S(=O)(=O)N2CCCCC2)cc1,0.7,3.4,-0.4,92.4,-3.7
CC(C(=O)Nc1ccc2ccccc2c1)C1C[C@]1(C)C(NC(=O)c1cccnc1)c1ccccc1 (stereo partly specified),nt,-6.4,nt,nt,nt
O=c1c2ccccc2nc(-c2cccc(Cl)c2)n1O,-1.7,-0.8,235.8*,0.0,-7.0
Clc1ccc(C2=NCCN2)cc1,-1.9,4.4,221.0*,-3.6,-19.6
COc1ccc(/C=C2/Sc3ccc(C(=O)N4CCc5ccccc5C4)cc3NC2=O)cc1,-3.2,10.6,47.5*,97.2,-10.0
C[C@@]12CCC=C[C@H]1[C@H](c1ccc3ccccc3c1Br)N(Cc1ccccc1)C2=O,13.5,nt,64.6*,7.0,3.2
CC1=NN(/C(=N/c2nnc(C)s2)Nc2ccc(C(C)(C)C)cc2)[C@H](c2ccc(C)cc2)S1,nt,16.1,nt,nt,nt
SMILES,RecA intein inh,Mtb hypoxia rep,PfHsp40 rescue,Mtb bLac sens,CCHF vOTU inh
CCOc1cc(C=NNC(N)=O)cc(Br)c1OCC(=O)Nc1ccccc1C,nt,7.2,nt,nt,nt
Cc1cc(Sc2nnc(N=CN(C)C)s2)c2ccccc2n1,nt,15.9,nt,nt,nt
C=CCN1C(=O)/C(=C\C=C2\N(C)c3ccccc3C2(C)C)SC1=S,5.1,nt,0.8,8.5,-6.3
COc1ccc(CN2CC(Cc3ccccc3)C(CC(=O)Nc3ccccc3)C2=O)cc1 (stereo unspecified),nt,3.9,nt,nt,nt
Cn1cnc([N+](=O)[O-])c1Sc1ccc(Br)cc1,25.4,6.2,-0.9,97.2,7.5
O=C1/C(=C/c2ccccc2F)SC(=S)N1CC(=O)N1CCCCC1c1cccnc1 (stereo unspecified),32.4*,nt,2.0,73.5,17.4
CCOC(=O)c1nnc(-c2cccs2)nc1Oc1ccc(Cl)cc1,38.2*,nt,-0.9,79.7,12.8
COc1ccc(C=NNC(=O)c2cnccn2)c(OC)c1OC,nt,2.0,nt,nt,nt
